# Screening results (PubChem)
# An excerpt weighted towards active compounds, which were near 21% of everything screened.
# Shiga inhibitor = inhibitors of Shiga toxin in Vero cells; Vero cells, Shiga toxin protein synthesis inhibition reporter; inhibition, % at 38.7 µM; actives 9.2% (n = 290,000); in the data active = inhibition mostly above about 28%, no sharp cut-off; inactive = mostly below about 43%
# HCV inh = inhibitors of hepatitis C virus infection | actives 3.4% (n = 340,000) | Potency, µM (series often up to 41.8 µM), usual class: inhibitors | Huh7.5.1 HCVcc-Cre infection, luciferase reporter, 44 h
#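 Whole-lifecycle infectious HCVcc-Cre system; cells 1,000/well, compound then virus (~0.5 moi) added 4 h after plating, 44 h culture. Luciferase read 15 sec following 15 min substrate incubation, room temp.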
# Cycloheximide cs = affects cycloheximide protein synthesis inhibition readout, counter-screen | actives 12% (n = 300,000) | cell reporter, cycloheximide protein synthesis inhibition counterscreen | max response, %; in the data active = max response mostly above about 13%, no sharp cut-off; inactive = mostly below about 14%; also: read at 38.3 µM for the half of the compounds with a filed dose
# HCMV inh = inhibitors of human cytomegalovirus; HFF cells, HCMV-luciferase reporter, 72 h; stronger effect = lower value; activity change, negative = inhibition, % at 57.5 µM; actives 4.5% (n = 410,000); AID 1259415; in the data active = activity change below about -60%; inconclusive = no clear call, values can overlap the other calls; inactive = above about -39%
#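 Two-dose cell screen: HFF monolayers treated with compounds and infected with luciferase-expressing HCMV at 1 PFU/cell, 72 h at 37C, then lysed for luciferase measurement.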
# Pf growth 48h = P. falciparum growth inhibition at 48 hours (one generation); AID 504832; actives 5.9% (n = 310,000); P. falciparum luciferase growth in erythrocytes, 48 h; Potency, µM (titrated, usually from 28.7 µM), actives largely listed as inhibitors
#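 Cell-based growth assay: transgenic P. falciparum expressing firefly luciferase, cultured in red cells within RPMI 1640 containing 0.5% w/v Albumax, 24 mM bicarbonate and gentamycin. A drop in luciferase activity indicates inhibition.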
# Pf growth 96h = P. falciparum growth inhibition at 96 hours; P. falciparum luciferase reporter growth, 96 h; Potency, µM (titrated, usually from 28.7 µM), most hits filed as inhibitors; actives 6.9% (n = 320,000); AID 504834
#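 Cell-based qHTS: luciferase-tagged P. falciparum in erythrocytes (2% hematocrit, 0.05% parasitemia final) incubated with compounds for 96 hours, 37 C, 5% CO2; luciferase detection reagent then added and luminescence measured.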
# Hits are given with their value; - = inactive; ? = inconclusive; . = not tested or not shown; [ ] = remark or other dose. Unless noted, calls follow the shape of the dose curve; as a rule, active = well fitted inhibition curve with a large enough effect; inconclusive = small, poorly fitted or top-dose-only effect, or another doubt; inactive = no such curve, though single readings can be large or run the other way.
SMILES,Shiga inhibitor,HCV inh,Cycloheximide cs,HCMV inh,Pf growth 48h,Pf growth 96h
CCC(C)(C)C1CCc2[nH]nc(C(=O)NCc3ccc(OC)cc3)c2C1 (stereo not drawn),.,-,.,?,?,-
Cc1ccc(C)c(OCc2cc(C(=O)NC(C)c3cnn(C)c3)no2)c1 (stereo not drawn),-,-,-,-,?,?
O=S(=O)(NCCc1cccs1)c1ccc(Br)cc1,-,-,-,-,-,-
O=C(Nc1ccccc1O)c1ccc([N+](=O)[O-])cc1,78,-,27,-,-,?
CNC(=O)C(=O)NCCN1CCN(C(=O)c2ccc([N+](=O)[O-])cc2)CC1,-,-,-,-,-,?
NS(=O)(=O)c1ccc(CCNC(=S)NC2CCCC2)cc1,-,-,-,-,-,-
Cc1ccc(C(=O)Oc2cccc(NC(=O)c3ccccc3)c2)cc1C,-,-,16.4,-,-,-
Cc1ccccc1Nc1c(-c2ccccc2O)nc2sccn12,.,.,.,-64.4,.,.
COc1ccccc1CC(=O)Nc1cccc(C(=O)NN2C(=O)c3ccccc3C2=O)c1,-,-,-,-,-,9.28µM
CCc1ccc(NC(=O)c2ccc(F)c(S(=O)(=O)NCC3COc4ccccc4O3)c2)cc1 (stereo not drawn),-,?,-,-90.7,?,?
COc1ccc(OC)c(NC(=O)c2cc(-c3cc(C)c(C)cc3O)n[nH]2)c1,-,-,-,?,2.6µM,1.9µM
CCOc1ccc(CC(=O)NCc2ccc3c(c2)CCN3C(=O)c2ccc(F)cc2)cc1OCC,.,.,.,-,.,.
COc1ccccc1OCCn1c(NC(=O)c2ccccc2Cl)nc2ccccc21,.,.,.,-,.,.
S=C(Nc1ccccc1Cl)Nc1ccc(Cl)cc1Cl,-,-,-,-,-,?
CC(=O)OCC(=O)[C@@]12OC3(CCCC3)OC1CC1C3CCC4=CC(=O)C=C[C@@]4(C)[C@]3(F)C(O)C[C@]12C (stereo partly drawn),.,.,.,.,15µM,9.5µM
O=C(NC(=S)Nc1ccc(Br)cn1)c1cccnc1,-,-,28,-,?,?
CC1=CC(C)(C)N(S(=O)(=O)c2ccc(C)cc2)c2cc(C)ccc21,-,?,-,-84.7,.,9.28µM
CCc1cc(=O)[nH]c(SCc2nc(-c3ccccc3)no2)n1,.,.,.,-,.,.
O=C(CN(Cc1cccs1)C(=O)CNS(=O)(=O)c1ccc(Cl)cc1)NCC1CCCO1 (stereo not drawn),-,-,-,-,-,-
Cc1ccc(-c2cc(C(=O)N3CCN(c4ccc(O)cc4)CC3)c3ccccc3n2)cc1,.,?,.,-,.,.
CN(CCNC(=O)Cn1c(=O)sc2ccccc21)Cc1ccccc1,-,-,-,-,.,4.65µM
CCCCc1cc(=O)oc2cc(C)cc(OCC(=O)Nc3cccnc3)c12,-,?,-,-,0.47µM,0.52µM
COc1ccc(C(=O)N2CCN(C3CCCCC3)CC2)cc1OC,-,-,-,-,-,-
Cc1oc2ncn(C)c(=O)c2c1C(=O)NCc1ccc(Cl)cc1,.,.,.,-,.,.
COC(=O)c1ccc(NC(=O)CCN2C(=O)C3CC=CCC3C2=O)cc1 (stereo not drawn),.,-,.,-,-,?
SMILES,Shiga inhibitor,HCV inh,Cycloheximide cs,HCMV inh,Pf growth 48h,Pf growth 96h
O=C(Cn1cnc2ccccc21)Nc1ccc2c(c1)OCCCO2,.,11µM,.,?,-,-
CC(=O)Oc1ccc(-c2cc3c(OC(C)=O)cc(OC(C)=O)cc3oc2=O)cc1,.,-,.,-,.,.
S=C(c1ccc(N2CCCC2)c(Br)c1)N1CCCCC1,-,-,12,-,?,-
COc1ccc(C(CCN2CCOCC2)c2c(OC)cc(OC)c3c(C)cc(=O)oc23)cc1 (stereo not drawn),-,-,-,-,?,?
O=C(O)CCCCCN1C(=O)/C(=C/c2ccncc2)SC1=S,-,-,-,-77,?,?
O=C(COc1cccc(Br)c1)N/N=C/c1ccc2c(c1)OCCO2,.,.,.,-,.,.
COc1ccc(/C=N\NC(=S)SCN2C(=O)C3CCC(C)(C2=O)C3(C)C)cc1 (stereo not drawn),.,-,.,-,.,.
CN(C)C(=O)c1nc2ccc(Cl)cn2c1CN1CCCC(OCc2ccccc2)C1 (stereo not drawn),-,-,-,?,?,?
O=C1C(=O)N(CCCn2ccnc2)C(c2ccc(Cl)cc2)/C1=C(\O)c1ccc2c(c1)OCCO2 (stereo not drawn),-,-,-,-,-,-
Cc1ccc(SCc2nn(C)c(Cl)c2C=O)cc1,57,-,42,-,-,-
Cc1ccc(Nc2ncnc3sc4c(c23)CCC(C)C4)cc1C (stereo not drawn),.,.,.,-,.,.
COc1ccc(OC)c(CNc2ccc3c(c2)CCC3)c1,66,-,43,-,?,10µM
CCOC(=O)c1c(NC(=O)CNCCO)sc(C)c1C,-,?,-,-,-,?
Cc1cc2ncn(C(=O)N3CCCCC3)c2cc1C,-,-,-,-,-,13.1µM
Cc1ccccc1OCCn1ccnc1,-,-,37.5,-,-,?
Cc1cc(C)c(C)c(S(=O)(=O)N2CCC(C(=O)N3CCN(c4ccc(F)cc4)CC3)CC2)c1C,.,?,.,-,.,.
CCc1ccc(NC(=O)CCCc2nc(-c3ccco3)no2)cc1,.,.,.,-,.,.
CCN(CC)c1ccc(NC(=O)c2cc(C)nc3c2c(C)nn3-c2ccc(C)cc2)c(C)c1,.,.,.,-,.,.
CN1N=C(/C=C/c2ccccc2)CCC1=O,87.7,-,28.3,-,-,-
COc1cccc(OCCCn2c(-c3ccc(Cl)cc3)nc3ccccc3c2=O)c1,.,.,.,-,.,.
Cc1[nH]nc(Nc2ccc(Br)cc2)c1[N+](=O)[O-],112,-,56,-,-,-
Cc1ccc(S(=O)(=O)N(C)c2ccc(OC(C)C(=O)N(C)c3ccccc3)cc2)cc1 (stereo not drawn),.,11µM,.,-,?,?
CC(C)N1CC(C(=O)Nc2ccc(Cl)cc2Cl)CC1=O (stereo not drawn),.,.,.,-,.,.
O=C(Nc1ccccc1N1CCOCC1)c1cccs1,-,-,-,?,-,?
Cc1ccccc1CNC(=O)Nc1ccc2c(c1)N(C)C(=O)c1ccccc1S2,.,.,.,-97,.,.
SMILES,Shiga inhibitor,HCV inh,Cycloheximide cs,HCMV inh,Pf growth 48h,Pf growth 96h
O=C(CSc1ccc2nc(-c3ccccc3)cn2n1)NCC1CCCO1 (stereo not drawn),70,-,23,-,-,5.2µM
COc1ccc(S(=O)(=O)Nc2cc3c4c(c2)CCN4C(=O)CC3)cc1C,.,-,.,-,?,?
COCCCN1C(=O)C(CC(=O)NC2CCCCC2)CC(C(=O)N2CCOCC2)=C1C (stereo not drawn),.,.,.,-,.,.
CCOC(=O)c1sc(Nc2nc(OC)cc(OC)n2)nc1C,-,?,-,-,?,-
CCCNC(=O)c1cc2c(c(-c3cccc(-c4ccc(F)cc4)c3)n1)[C@@H](CCO)N(S(=O)C(C)(C)C)C2 (stereo partly drawn),.,.,.,-95.8,.,.
CCN1C(=O)[C@H]2[C@@H](c3ccc(C)cc3)N3C(=O)N(c4ccccc4)C(=O)[C@@]3(Cc3ccccc3)[C@H]2C1=O,-,-,-,-,-,?
S=C(NCCc1ccccc1)Nc1ccc(Cl)cc1,-,?,52.7,-79.0,-,-
Cc1ccc(C(O)(CNCc2ccccc2)c2ccccc2)cc1 (stereo not drawn),-,-,-,-,?,?
